Laboratory results reported in PubChem BioAssay (Tox21).
The source made the active and inactive calls. Entries that show only a call come without a potency. Calls follow the shape of the full dose curve.

molecular target: Acetylcholinesterase (Homo sapiens) (UniProt P22303); assay: Acetylcholinesterase (AChE) small molecule antagonists: enzyme-based qHTS assay with human liver microsomes (AID 1347399); details: Potency: qHTS inhibition; outcome: qHTS inhibition; series mostly up to 115 µM; also: nearly all actives have a fitted effect of over 60% in size
Sequence (P22303 whole entry, looked up): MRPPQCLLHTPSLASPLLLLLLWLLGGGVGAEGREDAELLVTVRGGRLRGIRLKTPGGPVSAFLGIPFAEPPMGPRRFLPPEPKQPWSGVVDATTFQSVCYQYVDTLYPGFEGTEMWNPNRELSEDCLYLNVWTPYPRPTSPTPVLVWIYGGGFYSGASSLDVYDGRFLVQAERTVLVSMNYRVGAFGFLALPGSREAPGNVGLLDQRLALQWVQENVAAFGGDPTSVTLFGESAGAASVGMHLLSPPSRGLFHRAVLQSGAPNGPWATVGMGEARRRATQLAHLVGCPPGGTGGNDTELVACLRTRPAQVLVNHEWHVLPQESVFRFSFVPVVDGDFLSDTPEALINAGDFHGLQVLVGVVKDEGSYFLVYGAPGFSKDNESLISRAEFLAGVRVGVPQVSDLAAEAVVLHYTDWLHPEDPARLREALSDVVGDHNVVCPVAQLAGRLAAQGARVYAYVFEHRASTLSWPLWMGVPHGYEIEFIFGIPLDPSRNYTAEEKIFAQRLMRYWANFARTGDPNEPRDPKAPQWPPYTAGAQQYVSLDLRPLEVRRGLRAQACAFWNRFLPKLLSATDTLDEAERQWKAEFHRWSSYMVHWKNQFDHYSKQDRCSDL
Method in brief: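 Recombinant human AChE (50 mU/mL in the enzyme mix) and human liver microsomes (0.25 mg/mL final) were preincubated with compound and NADPH (0.25 mg/mL final) for 30 min at 37 C. Acetylthiocholine/DTNB was then added; thiocholine was read colorimetrically after 10 min at room temperature.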

Structure (SMILES)	Potency
Cc1cccc(C(=O)O)c1O	inactive
CCOCCOCCOCC	inactive
CC(C)=CC(=O)C=C(C)C	inactive
CNCCCC12CCC(c3ccccc31)c1ccccc12	inactive
CC(=O)O[Si](C)(OC(C)=O)OC(C)=O	inactive
CC/C=C\CCOC(=O)c1ccccc1O	inactive
CC(C)(Oc1ccc(Cl)cc1)C(=O)O	inactive
CCOC(=O)CC(=O)OCC	inactive
CC1=CC(C)C(C=O)C(C)C1 (stereo not given)	inactive
Cc1ccccc1C(=O)Nc1ccc(C(=O)N2CCCC(N(C)C)c3ccccc32)cc1 (stereo not given)	inactive
C1=Cc2ccccc2C1	inactive
CCOC(=O)C1=NOC(c2ccccc2)(c2ccccc2)C1	inactive
CCCCCCc1ccc(-c2ccc(C#N)cc2)cc1	inactive
CC/C=C\C/C=C\C/C=C\CCCCCCCC(=O)OCC	inactive
O=C(O)c1ccccc1Cl	inactive
Cc1ccc(C(C)C)cc2c(C)ccc1-2	inactive
C=C(C)C(=O)OCCO	inactive
O=c1[nH][nH]c2ccccc12	inactive
CC1CCC(C(C)CS)CC1S (stereo not given)	inactive
O=C1c2ccccc2C(=O)N1CCl	inactive

Structure (SMILES)	Potency
Oc1ccccc1O	inactive
CCN1CN(CC)CN(CC)C1	inactive
CC1=NN(c2ccc(S(=O)(=O)O)cc2)C(=O)C1	inactive
CC/C=C(\C(=O)N[C@@H]1C(=O)N2C(C(=O)OCOC(=O)C(C)(C)C)=C(COC(N)=O)CS[C@H]12)c1csc(N)n1	inactive
CCOc1ccc(OCC)c(Cl)c1	inactive
CCCCCCCCCCO[C@@H]1O[C@H](CO)[C@@H](O)[C@H](O)[C@H]1O	inactive
CCN(CC)CCSC(=O)C(c1ccccc1)c1ccccc1	inactive
O=[N+]([O-])c1cc[n+]([O-])cc1	inactive
O=C(O)C(=O)O	inactive
CC(C#N)(CCC(=O)O)N=NC(C)(C#N)CCC(=O)O (stereo not given)	inactive
O=C(O)CCCCCCCCC(=O)O	inactive
CCN(CC)CC1CCCCN1CC(=O)N1c2ccccc2C(=O)Nc2cccnc21 (stereo not given)	inactive
CCc1occc(=O)c1O	inactive
O=[N+]([O-])c1ccc(O)cc1	inactive
CCc1ncc(C)[nH]1	inactive
Oc1cc2ccccc2cc1O	inactive
O=C(O)c1cc(O)c(O)c(O)c1	inactive
CCOC(=O)/C=C\C(=O)OCC	inactive
C=C(C)c1cccc(C(C)(C)N=C=O)c1	inactive
CCCCCCCCNC	inactive
